19 compounds from PubChem BioAssay (NCATS) can be followed below.

Records with an inconclusive call do not appear. Unmarked numbers belong to inactive results. Active and inactive are the calls of the source. The call rests on the fitted dose curve; in most records, active means well fitted cell-killing curve with a large enough effect; inconclusive means small, poorly fitted or top-dose-only effect; inactive means flat fitted curve, though single readings scatter.
On the % scale 0 is the no-effect control and ±100 the full control effect.

The nature of the assay: Cell Viability - LYMP2-006 (AID 978). Further: nearly all actives have a fitted effect of over 60% in size. The note with it: LYMP2-006 lymphoblastoid cell viability, qHTS; series mostly up to 92.2 µM; activity change, negative = cytotoxicity: at the top concentration. From the text: NIH Chemical Genomics Center [NCGC]
NIH Molecular Libraries Screening Centers Network [MLSCN]
National Institutes of Environmental Health Sciences [NIEHS]
National Toxicology Program [NTP]
We have developed a 1536-well cell-based assay for quantitative high throughput screening (qHTS) against a number of cell lines to determine in vitro cytotoxicity of small molecules. This particular assay uses a human lymphoblastoid cell line (LYMP2-006) purchased from Coriell Institute for Medical Research.
NCGC Assay Protocol Summary:
The CellTiter-Glo luminescent cell viability assay (Promega) is a homogeneous method to measure the number of viable cells in culture. The end point readout of this assay is based on quantitation of intracellular ATP, an indicator of metabolic activity, using the luciferase reaction. Luciferase catalyzes the oxidation of beetle Luciferin to oxyluciferin and light in the presence of ATP. The luminescent signal is proportional to amount of ATP present.
Using the CellTiter-Glo luminescent cell viability assay, the amount of cellular ATP was measured in the lymphoblastoid cell line with complete culture medium following compound treatment for 24 hours. The assay was performed in opaque white Kalypsys 1536-well plates. In the screen, tetraoctylammonium bromide was used as positive control. Library compounds were measured for their ability to cause acute toxicity in the cell line, as reflected by a decrease in intracellular ATP levels, in a concentration-dependent manner. […] AC50 values were determined from concentration-response data modeled with the standard Hill equation.
qHTS protocol for CellTiter Glo lymphoblastoid cellular assay
[Step] [Parameter] [Value] [Description]
1. Reagent; 5 uL; 2500 lymphoblastoid cells/well
2. Time; 5 hr; 37 C incubation
4. Controls; 23 nL; Tetraoctylammonium bromide 6.4pM to 92 uM
5. Time; 24 hr; 37 C incubation
6. Reagent; 5 uL; CellTiter Glo reagent
7. Time; 30 min; Room Temperature
8. Detection; Luminescence; Viewlux plate reader
Keywords: cell viability, cytotoxicity, lymphoblastoid cell line, luminescence, NTPHTS, NTPHTS_NCGC, NIEHS, DSSTox, MLSMR, MLSCN, NIH Roadmap, qHTS, NCGC
In general terms: In qHTS, concentration-response curves come from the screen itself.
With `C[C@]12CCC(=O)C=C1CC[C@@H]1[C@@H]2CC[C@@]2(C)[C@H]1CC[C@]2(C)O`, the “activity change, negative = cytotoxicity” value was -9.97%.

For `CN1C[C@H](C(=O)N[C@]2(C)O[C@@]3(O)[C@@H]4CCCN4C(=O)[C@H](Cc4ccccc4)N3C2=O)C=C2c3cccc4[nH]cc(c34)C[C@H]21`, the “activity change, negative = cytotoxicity” value was -27.6%.

On to `O=P1(N(CCCl)CCCl)NCCCO1` (centres undefined), for which the “activity change, negative = cytotoxicity” value is 0.338%.

`Nc1ccccc1`: the “activity change, negative = cytotoxicity” value is -13.8%.

Turning to `CC(C)NC(C)C`, the “activity change, negative = cytotoxicity” value was -7.46%.

As for `COC(=O)C(c1ccccc1)C1CCCCN1` (centres undefined), the “activity change, negative = cytotoxicity” value is -12.6%.

Regarding `COP(=S)(OC)Oc1ccc(SC)c(C)c1`, the “activity change, negative = cytotoxicity” value is -6.13%.

With `CCCC(C)(COC(N)=O)COC(N)=O`, the “activity change, negative = cytotoxicity” value was -5.14%.

Consider `Nc1ccccc1C(=O)O`, for which the “activity change, negative = cytotoxicity” value is 2.23%.

As to `NCCc1ccc(O)cc1`, the “activity change, negative = cytotoxicity” value is -1.04%.

On to `CC(C)c1cccc(C(C)C)c1O`, for which the “activity change, negative = cytotoxicity” value was -1.11%.

On to `Clc1ccc(C(c2ccc(Cl)cc2)C(Cl)(Cl)Cl)cc1`, for which the “activity change, negative = cytotoxicity” value was -6.5%.

For `CCOC(=O)CC(SP(=S)(OC)OC)C(=O)OCC` (centres undefined), the “activity change, negative = cytotoxicity” value was -29.2%.

In the case of `C[C@]12CCC(=O)C=C1CC[C@@H]1[C@@H]2CC[C@]2(C)C(=O)CC[C@@H]12`, the result was inactive.

For `C[C@]1(O)CC[C@H]2[C@@H]3CCC4=CC(=O)CC[C@]4(C)[C@@]3(F)[C@@H](O)C[C@@]21C`, the “activity change, negative = cytotoxicity” value is -16.9%.

Consider `Oc1ccc(Cl)cc1`, for which the “activity change, negative = cytotoxicity” value was -1.78%.

For the compound `O=C(O)CCCc1ccc(N(CCCl)CCCl)cc1`, the “activity change, negative = cytotoxicity” value is -29.3%.

Regarding `CCC(C)(C)c1ccc(O)cc1`, the “activity change, negative = cytotoxicity” value was -3.15%.

As to `COc1cc(OC)c(OC)cc1C=O`, the “activity change, negative = cytotoxicity” value is -1.19%.
